In PubChem BioAssay AID1159580 (chemical genetic matrix, 2015):
Hit rate of the full screen: of about 5,500 compounds, about 2,000 (36%) were called active. Another 18% or so got no clear call; they are omitted. Cut-off read from the data, not from the text of the source: active = normalized growth mostly below about 0.91 (no sharp cut-off); inconclusive = no clear call, values can overlap the other calls; inactive = mostly above about 0.92. The list shows a part of the results.

Test: chemical genetic growth profiling, strain panel (AID 1159580);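 note: tested at 20 µM; growth read once vehicle control cultures reached saturation at 30 °C; 1 = growth at the plate median or of vehicle wells; lower values mean less growth of the strain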
Settings: S. cerevisiae deletion strains, growth OD

Measured: normalized growth

S=C(Nc1ccccc1)Nc1nccs1
inactive: locus YAL013W, strain DEP1, hits give low values 1.01 | locus YAL040C, strain CLN3, hits give low values 1.01 | locus YCL061C, strain MRC1 (second series), hits give low values 0.993 | locus YDR150W, strain NUM1, hits give low values 0.974 | locus YDR363W, strain ESC2, hits give low values 0.977 | locus YER002W, strain NOP16, hits give low values 0.991 | locus YGR078C, strain PAC10, hits give low values 0.988 | locus YMR307W, strain GAS1, hits give low values 0.993 | locus YNL175C, strain NOP13, hits give low values 0.999 | locus YNL197C, strain WHI3, hits give low values 0.993 | locus YNL224C, strain SQS1, hits give low values 0.995 | locus YPL055C, strain LGE1, hits give low values 0.948
active: locus YNL153C, strain GIM3, hits give low values 0.772
